# Reference: the supplement of paper PMC6555819
# Columns and labels:
# Test in all cases: PBM binding z-score (relative to random genomic background probes); higher = stronger binding; sequences stand for … in GC…GCGATTGACAGCGTAGAATGAAGG
# [1] = system: FXR:RXRa (NR concentration 270 nM, RXRa partner concentration 90 nM)
# Outline: (§1)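 Each nuclear receptor dimer, without ligand, was incubated for 1 h on custom Agilent 4×180K protein-binding microarrays. Binding was detected with antibodies against each partner (one per run), and scanned fluorescence was regression-normalized. The binding z-scores are referenced to random human genomic background probes.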
# [2] = system: LXRa:RXRa (NR concentration 270 nM, RXRa partner concentration 90 nM)
# Outline: as §1
# [3] = system: LXRa homodimer (NR concentration 270 nM)
# Outline: as §1
# [4] = system: LXRb:RXRa (NR concentration 270 nM, RXRa partner concentration 90 nM)
# Outline: as §1
# [5] = system: LXRb homodimer (NR concentration 270 nM)
# Outline: as §1
# [6] = system: PPARa:RXRa (NR concentration 270 nM, RXRa partner concentration 90 nM)
# Outline: as §1
# [7] = system: PPARg:RXRa (NR concentration 180 nM, RXRa partner concentration 90 nM)
# Outline: as §1
# [8] = system: PPARg:RXRa 270nM:90nM, anti-RXR (NR concentration 270 nM, RXRa partner concentration 90 nM)
# Outline: as §1
# [9] = system: PPARg:RXRa 30nM:10nM, anti-RXR (NR concentration 30 nM, RXRa partner concentration 10 nM)
# Outline: as §1
# [10] = system: PPARg:RXRa 90nM:30nM, anti-RXR (NR concentration 90 nM, RXRa partner concentration 30 nM)
# Outline: as §1
# [11] = system: PPARg:RXRa DBDmut IVT, anti-RXR (DBD mutation: RXRa K156A/R161A, NR concentration 270 nM, RXRa partner concentration 90 nM)
# Outline: as §1
# [12] = system: PPARg:RXRa IVT, anti-PPARg (NR concentration 270 nM, RXRa partner concentration 90 nM)
# Outline: as §1
# [13] = system: PPARg DBDmut:RXRa IVT, anti-PPARg (DBD mutation: PPARg1 K132A/R137A, NR concentration 270 nM, RXRa partner concentration 90 nM)
# Outline: as §1
# [14] = system: PPARg DBDmut IVT, anti-PPARg (DBD mutation: PPARg1 K132A/R137A, NR concentration 270 nM)
# Outline: as §1
# [15] = system: PPARg homodimer (NR concentration 180 nM)
# Outline: as §1
# [16] = system: PXR:RXRa (NR concentration 270 nM, RXRa partner concentration 90 nM)
# Outline: as §1
# [17] = system: PXR homodimer (NR concentration 270 nM)
# Outline: as §1
# [18] = system: RARa:RXR (NR concentration 270 nM, RXRa partner concentration 90 nM)
# Outline: as §1
# [19] = system: RARa homodimer (NR concentration 270 nM)
# Outline: as §1
# [20] = system: RARb:RXRa (NR concentration 270 nM, RXRa partner concentration 90 nM)
# Outline: as §1
Sequence,PBM binding z-score [1],PBM binding z-score [2],PBM binding z-score [3],PBM binding z-score [4],PBM binding z-score [5],PBM binding z-score [6],PBM binding z-score [7],PBM binding z-score [8],PBM binding z-score [9],PBM binding z-score [10],PBM binding z-score [11],PBM binding z-score [12],PBM binding z-score [13],PBM binding z-score [14],PBM binding z-score [15],PBM binding z-score [16],PBM binding z-score [17],PBM binding z-score [18],PBM binding z-score [19],PBM binding z-score [20]
CGTCCAAGGTCAATGCTAGGACAGTGAAAGCATT,6.19,4.43,0.325,3.53,0.27,5.19,3.96,4.09,1.22,2.76,3.02,3.24,-0.452,-0.465,1.7,3.22,0.241,3.44,-0.11,4.96
TAGCCTCGGTCAGATCGGGCCAGTATACGCTATA,-0.00556,-0.383,-0.622,-0.821,-0.951,-0.586,0.128,-0.706,-0.684,-1.07,-1.11,-0.335,-0.636,-1.63,-1.18,-0.533,-1.31,-0.301,-1.52,1.78
GCGACAGGGGCATCAGCAGGTTACCATAACTTAA,0.0406,0.297,-0.329,1.42,-0.683,1.33,0.386,0.0152,-0.411,-0.547,0.0717,-0.102,-1.02,-1.18,0.4,0.643,0.0793,1.08,-0.68,1.27
TCTTGTAGATCAATAGTGGTTAAGAAAGTGCGCT,0.499,0.37,-0.000472,0.00968,0.297,0.451,-0.385,1.4,2.83,2.06,1.98,0.303,0.28,1.33,0.545,0.46,0.364,0.481,0.947,0.0691
TTACCAAGGGGAGCTGAGGTCGTTGATCCAACTC,1.8,0.173,-0.107,0.623,-0.398,0.818,-0.207,0.37,0.187,-0.00393,0.0938,0.219,-0.939,-0.633,-0.405,2.35,0.544,1.03,-0.882,0.604
AGTCAAAGTTCAGGACGAGGTAACGTAAAGCACG,3.82,3.74,0.999,1.93,0.286,3.46,4.47,4.95,2.17,3.94,-0.443,2.06,0.129,0.321,1.91,2.94,0.827,2.8,0.702,4.26
